Five compounds from PubChem BioAssay (EPA / NIEHS) can be followed below.

Read-out in assay [1]: Urokinase-type plasminogen activator receptor (uPAR), PLAUR (gene 5329)
Description: BSK_BE3C_uPAR: BioMAP Diversity Plus: BE3C Assay for Urokinase-type plasminogen activator receptor (uPAR) Biomarker Activity (AID 2283039).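 For outcome: uPAR protein level measured by ELISA on the cells; cells exposed to compound for one day before measurement.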 Particulars: primary human bronchial epithelial cells; actives raise or lower the signal. The method in brief:
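Chemically treated human bronchial epithelial cells (lung primary) are assayed for uPAR by ELISA after 24 h, with data fitted in both directions using DMSO as negative control.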

Read-out in assay [2]: Interleukin-6 (IL6), IL6 (gene 3569)
The assay is described as follows: BSK_CASM3C_IL6: BioMAP Diversity Plus: CASM3C Assay for Interleukin-6 (IL6) Biomarker Activity for (AID 2283040). Particulars: primary human coronary artery smooth muscle cells; actives raise or lower the signal.

Read-out in assay [3]: Tissue plasminogen activator (tPA), PLAT (gene 5327)
The assay is described as follows: BSK_BE3C_tPA: BioMAP Diversity Plus: BE3C Assay for Tissue plasminogen activator (tPA) Biomarker Activity (AID 2283041).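 For outcome: tPA level quantified by ELISA one day after compound addition.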 Particulars: primary human bronchial epithelial cells; actives raise or lower the signal. The procedure, abridged: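 Using human lung primary bronchial epithelial cells, tPA was measured by ELISA 24 h after dosing; data fitted relative to DMSO.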

Read-out in assay [4]: Interleukin-8 (IL8), CXCL8 (gene 3576)
The assay is described as follows: BSK_CASM3C_IL8: BioMAP Diversity Plus: CASM3C Assay for Interleukin-8 (IL8) Biomarker Activity (AID 2283042).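 Note: IL-8 protein level quantified by ELISA.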 Particulars: primary human coronary artery smooth muscle cells; actives raise or lower the signal.

Read-out in assay [5]: Human Leukocyte Antigen - DR isotype (HLADR), HLA-DRA (gene 3122)
Description: BSK_CASM3C_HLADR: BioMAP Diversity Plus: CASM3C Assay for Human Leukocyte Antigen - DR isotype (HLADR) Biomarker Activity (AID 2283043).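 Note: cell-surface HLA-DR protein level quantified by ELISA.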 Particulars: primary human coronary artery smooth muscle cells; actives raise or lower the signal.

Read-out in assay [6]: Macrophage colony-stimulating factor (MCSF), CSF1 (gene 1435)
Description: BSK_CASM3C_MCSF: BioMAP Diversity Plus: CASM3C Assay for Macrophage colony-stimulating factor (MCSF) Biomarker Activity (AID 2283044).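 Note: M-CSF protein amount quantified by ELISA after 24 h exposure.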 The conditions noted are these: primary human coronary artery smooth muscle cells; actives raise or lower the signal.

Read-out in assay [7]: Low-density lipoprotein receptor (LDLR), LDLR (gene 3949)
Description: BSK_CASM3C_LDLR: BioMAP Diversity Plus: CASM3C Assay for Low-density lipoprotein receptor (LDLR) Biomarker Activity (AID 2283045).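 Note: LDLR protein level on the cell surface quantified by ELISA.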 The conditions noted are these: primary human coronary artery smooth muscle cells; actives raise or lower the signal.

Read-out in assay [8]: Monocyte Chemoattractant Protein-1 (MCP1), CCL2 (gene 6347)
The assay is described as follows: BSK_CASM3C_MCP1: BioMAP Diversity Plus: CASM3C Assay for Monocyte Chemoattractant Protein-1 (MCP1) Biomarker Activity (AID 2283046).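 Note: MCP-1 level quantified by ELISA 24 h after dosing.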 Particulars: primary human coronary artery smooth muscle cells; actives raise or lower the signal.

A short description of assay [9]: BSK_CASM3C_Proliferation: Cell Proliferation Assessment in the BioMAP Diversity Plus: CASM3C Assay (AID 2283047).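 Note: sulforhodamine B total protein stain as relative cell number at 560 nm; sub-confluent cells exposed 48 h before staining; fitted both ways against DMSO so gain or loss of cell number.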 Particulars: primary human coronary artery smooth muscle cells.
Read-out in assay [10]: Monokine induced gamma interferon (MIG), CXCL9 (gene 4283)
Description: BSK_CASM3C_MIG: BioMAP Diversity Plus: CASM3C Assay for Monokine induced gamma interferon (MIG) Biomarker Activity (AID 2283048).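 Note: MIG protein level measured by ELISA.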 Particulars: primary human coronary artery smooth muscle cells; actives raise or lower the signal.

Read-out in assay [11]: serum amyloid A (SAA), SAA1 (gene 6288)
Description: BSK_CASM3C_SAA: BioMAP Diversity Plus: CASM3C Assay for serum amyloid A (SAA) Biomarker Activity (AID 2283049).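 Note: SAA protein level quantified by ELISA.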 Particulars: primary human coronary artery smooth muscle cells; actives raise or lower the signal.

A short description of assay [12]: BSK_CASM3C_SRB: Viability Assessment in the BioMAP Diversity Plus: CASM3C Assay (AID 2283050).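 Note: total protein by SRB staining as cytotoxicity measure in parallel cultures; cells exposed to compound for 24 h.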 Particulars: primary human coronary artery smooth muscle cells.
Read-out in assay [13]: Thrombomodulin, THBD (gene 7056)
Description: BSK_CASM3C_Thrombomodulin: BioMAP Diversity Plus: CASM3C Assay for Thrombomodulin Biomarker Activity (AID 2283051).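 Note: thrombomodulin protein level measured by ELISA 24 h after dosing.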 The conditions noted are these: primary human coronary artery smooth muscle cells; actives raise or lower the signal.

Read-out in assay [14]: Tissue Factor, F3 (gene 2152)
The assay is described as follows: BSK_CASM3C_TissueFactor: BioMAP Diversity Plus: CASM3C Assay for Tissue Factor Biomarker Activity (AID 2283052).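 Note: cell surface tissue factor protein level read by ELISA.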 Particulars: primary human coronary artery smooth muscle cells; actives raise or lower the signal.

Read-out in assay [15]: Interferon-gamma inducible Protein 10 (IP10), CXCL10 (gene 3627)
The assay is described as follows: BSK_hDFCGF_IP10: BioMAP Diversity Plus: hDFCGF Assay for Interferon-gamma inducible Protein 10 (IP10) Biomarker Activity (AID 2283053). The conditions noted are these: primary human foreskin fibroblasts; actives raise or lower the signal. The procedure, abridged:
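Chemical-treated human skin fibroblasts (primary) were sampled at 24 h for IP-10 by ELISA. Both increases and decreases relative to DMSO were scored.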

Read-out in assay [16]: Urokinase-type plasminogen activator receptor (uPAR), PLAUR (gene 5329)
The assay is described as follows: BSK_CASM3C_uPAR: BioMAP Diversity Plus: CASM3C Assay for Urokinase-type plasminogen activator receptor (uPAR) Biomarker Activity (AID 2283054).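 Note: cell-surface uPAR protein level quantified by ELISA.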 Particulars: primary human coronary artery smooth muscle cells; actives raise or lower the signal.

Read-out in assay [17]: Vascular cell adhesion molecule 1 (VCAM1), VCAM1 (gene 7412)
Description: BSK_CASM3C_VCAM1: BioMAP Diversity Plus: CASM3C Assay for Vascular cell adhesion molecule 1 (VCAM1) Biomarker Activity (AID 2283055).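 Note: VCAM-1 protein level quantified by ELISA on the cells.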 The conditions noted are these: primary human coronary artery smooth muscle cells; actives raise or lower the signal.

Read-out in assay [18]: Collagen III, COL3A1 (gene 1281)
The assay is described as follows: BSK_hDFCGF_CollagenIII: BioMAP Diversity Plus: hDFCGF Assay for Collagen III Biomarker Activity (AID 2283056). Particulars: primary human foreskin fibroblasts; actives raise or lower the signal. The method in brief: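 ELISA readout of Collagen III in human dermal (foreskin) fibroblasts, taken 24 h post-treatment. Gain or loss relative to DMSO vehicle fitted in both directions.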

Read-out in assay [19]: Epidermal growth factor receptor (EGFR), EGFR (gene 1956)
The assay is described as follows: BSK_hDFCGF_EGFR: BioMAP Diversity Plus: hDFCGF Assay for Epidermal growth factor receptor (EGFR) Biomarker Activity (AID 2283057). The conditions noted are these: primary human foreskin fibroblasts; actives raise or lower the signal. The method in brief: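 Cell-based multiplexed assay in primary human foreskin fibroblasts. EGFR is read by ELISA 24 h after treatment and compared with DMSO controls.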

Read-out in assay [20]: Interleukin-8 (IL8), CXCL8 (gene 3576)
The assay is described as follows: BSK_hDFCGF_IL8: BioMAP Diversity Plus: hDFCGF Assay for Interleukin-8 (IL8) Biomarker Activity (AID 2283058). Particulars: primary human foreskin fibroblasts; actives raise or lower the signal. The method in brief:
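IL-8 levels read by ELISA at 24 hours after dosing human skin fibroblast cultures. Parallel SRB staining assessed overt cytotoxicity, and gain or loss of signal was fitted against DMSO control.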

The source made the active and inactive calls. Rule for the calls: active = hit-call score of the fitted dose curve at least 0.9, where 1 is the maximum; inactive = score below 0.9.

On to `CN(C)C(=S)SSC(=S)N(C)C`, for which the AC50 is 9.65 µM (active) in [1]; 12 µM (active) in [3]; 12 µM (active) in [6]; 20 µM (active) in assay [8]; 12.6 µM (active) in assay [9]; 14.6 µM (active) in assay [10]. For the same compound, the half-maximal activity concentration (AC50) in [13] is 9.88 µM (active); in assay [15], 2.74 µM (active); in [17] it was 11.5 µM (active); in assay [18] it was 6.36 µM (active); in assay [19], 5.9 µM (active); in [20], 7.67 µM (active). Further, the result in assay [2], in assay [4], in assay [5], in assay [7], in assay [11] and in assay [12] was inactive. For the same compound, the outcome in assay [14] and in assay [16] was inactive.
Regarding `CC1=C(C(=O)Nc2ccccc2)SCCO1`, the outcome in assay [1], in [2], in assay [3], in assay [4], in assay [5] and in [7] was inactive. Also, the result in assay [8], in assay [9], in assay [10], in assay [11], in [12] and in assay [13] was inactive. For the same compound, the outcome in assay [14], in [15], in assay [16], in [17], in assay [18] and in assay [19] was inactive. In assay [20], the result was inactive. Besides, the AC50 in [6] was 0.524 µM (active).
Regarding `CCc1nn(C)c(C(=O)NCc2ccc(C(C)(C)C)cc2)c1Cl`, the concentration at half-maximal activity (AC50) was 27.3 µM (active) in assay [1]; 20 µM (active) in [3]; 14.4 µM (active) in assay [9]; 13.2 µM (active) in assay [13]; 28.8 µM (active) in assay [15]; 20 µM (active) in [18]. The AC50 in assay [20] is 35.4 µM (active). The outcome in assay [2], in assay [4], in [5], in assay [6], in [7] and in [8] was inactive. For the same compound, the outcome in assay [10], in [11], in assay [12], in assay [14], in [16] and in assay [17] was inactive. The result in assay [19] was inactive.
Take `CCCCNC(=O)n1c(NC(=O)OC)nc2ccccc21`: the outcome in assay [1], in assay [2], in assay [3], in [4], in [5] and in assay [6] was inactive. Further, the outcome in assay [7], in [8], in assay [9], in assay [10], in [11] and in assay [12] was inactive. Besides, the result in [14], in assay [16], in assay [17], in assay [18], in assay [19] and in assay [20] was inactive. Moreover, the results for the AC50 in [13] and in assay [15] were 17.4 µM (active) and 33.8 µM (active), respectively.
In the case of `CCCCC(CC)COC(=O)c1ccccc1C(=O)OCC(CC)CCCC` (stereo not given), the result in assay [1], in assay [3], in assay [4], in assay [5], in assay [6] and in assay [7] was inactive. Also, the result in [8], in assay [9], in assay [10], in [11], in assay [12] and in [13] was inactive. Further, the outcome in [14], in assay [16], in assay [17], in [18], in [19] and in assay [20] was inactive. For the same compound, the concentration at half-maximal activity (AC50) was 7.31 µM (active) in assay [2] and 16.6 µM (active) in [15].

For orientation: AC50 means the midpoint of the concentration-response curve, whichever way the signal moves.
